Experimental data: PubChem BioAssay (Tox21)
Results filed as inconclusive are left out. The source made the active and inactive calls. Unless noted, the call rests on the fitted dose curve; in most records, active means well fitted curve in the direction sought with a large enough effect in the repeat runs; inconclusive means weak or mixed curves; inactive means no such curve, though single readings can be large; an effect the other way counts as inactive or inconclusive.

How the values were obtained:
[1] = qHTS assay to identify aromatase inhibitors - cell viability counter screen (AID 743084);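 further: cells stimulated with testosterone during compound exposure; nearly all actives have a fitted effect of over 55% in size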; further: potency means the concentration at half of the fitted maximal effect
[2] = biological target: Aryl hydrocarbon receptor (Homo sapiens) (UniProt P35869); test: qHTS assay to identify small molecule that activate the aryl hydrocarbon receptor (AhR) signaling pathway (AID 743085); further: nearly all actives have a fitted effect of over 15% in size; further: potency means the concentration at half of the fitted maximal effect;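 on activation: HG2L7.5c1 human HepG2 liver cells with stably integrated DRE-driven firefly reporter; series mostly up to about 70 µM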
Method in brief: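 Cell line HG2L7.5c1 (human hepatoma, 20× DRE-luc). Plated, 5 h 37C, compound/DMSO added, 24 h 37C. CellTiter-Fluor 30 min 37C → fluorescence; then ONE-Glo 30 min RT → luminescence.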

[3] = qHTS assay to identify small molecule that activate the aryl hydrocarbon receptor (AhR) signaling pathway - cell viability counter screen (AID 743086); further: nearly all actives have a fitted effect of over 45% in size; further: potency means the concentration at half of the fitted maximal effect;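 on viability change, negative = cytotoxic: HepG2 liver cells carrying the AhR DRE luciferase reporter; series mostly up to about 70 µM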
Method in brief: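 HepG2-AhR-luc (HG2L7.5c1) cells, 4000/well, treated 24 h at 37 C with compound; viability measured as CellTiter-Fluor fluorescence after 30 min in the same wells as the luciferase read.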

[4] = qHTS assay for small molecule agonists of the antioxidant response element (ARE) signaling pathway (AID 743202; active means well fitted activation curve with a large enough effect in the signal ratio in the repeat runs, not every such curve was filed as active; the % refers to the signal ratio; further: potency means the concentration at half of the fitted maximal effect)
Method in brief: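 ARE-bla HepG2 cells (beta-lactamase reporter under the antioxidant response element), plated 5 hours, then exposed to compounds 16 hours at 37 C. LiveBLAzer B/G FRET substrate added for 2 hours at room temperature; fluorescence intensity read.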

[5] = qHTS assay for small molecule agonists of the antioxidant response element (ARE) signaling pathway - cell viability counter screen (AID 743203; calls by dose curve; further: nearly all actives have a fitted effect of over 55% in size)
Method in brief: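 Compounds in DMSO were pinned onto ARE-bla HepG2 cells plated 5 hrs earlier at 2,000 cells/well. Sixteen hours later at 37C/5% CO2, CellTiter-Glo was added and luminescence measured after 30 min at room temperature.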

[6] = qHTS assay for small molecule activators of the heat shock response signaling pathway - cell viability counter screen (AID 743209); further: nearly all actives have a fitted effect of over 50% in size
Method in brief: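 Counter screen for cytotoxicity in HeLa HSE-bla reporter cells. Treatment was 5 h at 37 C; viability was detected by luminescent ATP assay (CellTiter-Glo) in the same wells as the beta-lactamase read.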

[7] = qHTS assay for small molecule activators of the heat shock response signaling pathway (AID 743210; active means well fitted activation curve with a large enough effect in the signal ratio in the repeat runs, with a control signal flat, not every such curve was filed as active; the % refers to the signal ratio; further: series mostly up to about 63 µM)
Method in brief: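 HSE-bla HeLa cells (beta-lactamase reporter under heat shock response elements), plated overnight, then exposed to compounds 5 h at 37 C; LiveBLAzer B/G FRET substrate added, 2.5 h at room temperature, fluorescence intensity read.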

[8] = qHTS assay to identify small molecule antagonists of the peroxisome proliferator-activated receptor gamma (PPARg) signaling pathway - cell viability counter screen (AID 743194); conditions: Potency: co-treated with 50 nM rosiglitazone; further: nearly all actives have a fitted effect of over 55% in size; further: potency means the concentration at half of the fitted maximal effect
Method in brief: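 Cytotoxicity counter screen in PPARg-bla HEK293H cells, same wells as reporter assay. Compounds plus 50 nM rosiglitazone (final) for 17 h at 37 C, then viability read by CellTiter-Glo luminescence.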

[9] = biological target: Peroxisome proliferator-activated receptor gamma (Homo sapiens) (UniProt P37231); test: qHTS assay to identify small molecule antagonists of the peroxisome proliferator-activated receptor gamma (PPARg) signaling pathway (AID 743191; calls by dose curve; further: series mostly up to about 63 µM; nearly all actives have a fitted effect of over 30% in size)
Method in brief: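 GeneBLAzer PPARg UAS-bla HEK293H cells, 5 h post-plating, exposed to compounds 17 h at 37C. LiveBLAzer B/G FRET substrate added for 1 h at room temperature; beta-lactamase reporter read by fluorescence intensity.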

[10] = biological target: Peroxisome proliferator-activated receptor gamma (Homo sapiens) (UniProt P37231); test: qHTS assay to identify small molecule agonists of the peroxisome proliferator-activated receptor gamma (PPARg) signaling pathway (AID 743094; active means well fitted activation curve with a large enough effect in the signal ratio in the repeat runs, not every such curve was filed as active; the % refers to the signal ratio)
Method in brief: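 Following 5 h plating at 37C, PPARg-bla HEK293H cells receive compound or DMSO for 17 h; fluorescence intensity is recorded after LiveBLAzer B/G loading for 1 h at room temperature.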
On the % scale 0 is the no-effect control and ±100 the full control effect.

Chain of Peroxisome proliferator-activated receptor gamma (Homo sapiens) (P37231 whole entry, looked up): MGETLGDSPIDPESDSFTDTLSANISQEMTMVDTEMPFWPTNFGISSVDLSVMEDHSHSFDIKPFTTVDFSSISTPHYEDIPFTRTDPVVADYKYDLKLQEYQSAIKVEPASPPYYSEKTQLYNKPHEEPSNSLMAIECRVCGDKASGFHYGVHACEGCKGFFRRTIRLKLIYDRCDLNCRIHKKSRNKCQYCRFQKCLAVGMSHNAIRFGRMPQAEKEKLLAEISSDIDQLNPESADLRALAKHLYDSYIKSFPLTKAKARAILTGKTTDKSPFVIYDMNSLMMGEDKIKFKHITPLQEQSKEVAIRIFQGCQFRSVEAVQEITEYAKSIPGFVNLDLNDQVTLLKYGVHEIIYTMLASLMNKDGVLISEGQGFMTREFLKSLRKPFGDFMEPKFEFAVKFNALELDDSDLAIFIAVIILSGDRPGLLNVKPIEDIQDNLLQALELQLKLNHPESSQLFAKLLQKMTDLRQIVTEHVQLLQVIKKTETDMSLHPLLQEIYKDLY
Chain of Aryl hydrocarbon receptor (Homo sapiens) (P35869 whole entry, looked up): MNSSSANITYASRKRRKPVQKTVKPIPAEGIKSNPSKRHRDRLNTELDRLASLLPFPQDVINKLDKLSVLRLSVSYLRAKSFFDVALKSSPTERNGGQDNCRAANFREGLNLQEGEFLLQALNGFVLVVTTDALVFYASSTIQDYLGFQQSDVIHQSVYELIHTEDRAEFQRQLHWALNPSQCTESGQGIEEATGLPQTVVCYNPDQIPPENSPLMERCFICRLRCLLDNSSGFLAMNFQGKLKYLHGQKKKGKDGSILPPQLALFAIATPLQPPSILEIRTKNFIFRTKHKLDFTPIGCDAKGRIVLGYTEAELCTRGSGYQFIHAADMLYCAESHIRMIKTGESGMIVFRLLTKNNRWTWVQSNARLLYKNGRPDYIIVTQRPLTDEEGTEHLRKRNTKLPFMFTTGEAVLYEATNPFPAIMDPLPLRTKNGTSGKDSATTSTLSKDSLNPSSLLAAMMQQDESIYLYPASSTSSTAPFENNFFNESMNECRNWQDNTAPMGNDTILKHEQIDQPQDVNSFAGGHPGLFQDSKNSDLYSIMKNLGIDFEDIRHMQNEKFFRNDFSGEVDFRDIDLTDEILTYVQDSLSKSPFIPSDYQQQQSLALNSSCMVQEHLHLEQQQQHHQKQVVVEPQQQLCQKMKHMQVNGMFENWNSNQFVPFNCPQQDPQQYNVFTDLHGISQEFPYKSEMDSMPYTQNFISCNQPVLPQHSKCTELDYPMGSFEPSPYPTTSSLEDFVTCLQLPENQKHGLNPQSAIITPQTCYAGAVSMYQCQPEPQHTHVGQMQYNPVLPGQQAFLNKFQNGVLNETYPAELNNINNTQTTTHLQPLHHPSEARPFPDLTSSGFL

CC(C)N(CCC(C(N)=O)(c1ccccc1)c1ccccn1)C(C)C (stereo not given)
inactive: Potency [1] | Potency [2] | Potency [3] | Potency [4] | Potency [5] | Potency [6] | outcome [7]

CC(C)(C)c1cc([N+](=O)[O-])cc([N+](=O)[O-])c1O
active: Potency [1] 17.2 µM | Potency [3] 27.2 µM | Potency [8] 0.435 µM
inactive: Potency [2]

CC(C)(C)C(O)C(Oc1ccc(Cl)cc1)n1cncn1 (stereo not given)
active: Potency [2] 18.6 µM
inactive: Potency [1] | Potency [3] | Potency [8] | Potency [6]

COc1c(C(C)(C)C)cc([N+](=O)[O-])c(C)c1[N+](=O)[O-]
inactive: Potency [1] | Potency [2] | Potency [3] | Potency [4] | Potency [5] | Potency [6] | outcome [7]

CN1C(=O)C(O)N=C(c2ccccc2)c2cc(Cl)ccc21 (stereo not given)
inactive: Potency [1] | Potency [2] | Potency [3] | Potency [8] | Potency [5] | Potency [6]

CC(Cl)C(C)Cl (stereo not given)
inactive: Potency [1] | Potency [2] | Potency [3] | Potency [4] | Potency [5] | Potency [6]

C[C@H]1CNCCc2ccc(Cl)cc21
inactive: Potency [1] | Potency [2] | Potency [3] | Potency [8] | Potency [5] | Potency [6] | outcome [7]

NCC(CC(=O)O)c1ccc(Cl)cc1 (stereo not given)
inactive: Potency [1] | Potency [2] | Potency [3] | activity change, negative = cytotoxicity [8] -16.4% [at 0.55 µM] | activation [4] -5.3% [at 0.756 µM] | viability change, negative = cytotoxic [5] 4.15% [at 0.756 µM] | activity change, negative = cytotoxicity [6] 1.94% [at 0.55 µM] | activation [7] -1.61% [at 0.55 µM]

Cl/C=C\Cl
inactive: Potency [1] | Potency [2] | Potency [3] | Potency [8] | Potency [4] | Potency [5] | Potency [6]

O=C(O)CC(Cl)C(=O)O (stereo not given)
active: Potency [4] 2.76 µM
inactive: Potency [1] | Potency [2] | Potency [3] | Potency [8] | Potency [6] | outcome [7]

S=C=NCc1ccccc1
inactive: Potency [1] | Potency [2] | Potency [3]
active: Potency [4] 24.6 µM

C=CCC1([C@H](C)CCC)C(=O)NC(=O)NC1=O
inactive: Potency [1] | Potency [2] | Potency [3] | Potency [8] | Potency [5] | Potency [6] | outcome [7]

CS/C(C)=N/OC(=O)N(C)SN(C)C(=O)O/N=C(\C)SC
inactive: Potency [1] | Potency [2] | Potency [3] | Potency [8] | Potency [4] | Potency [5] | Potency [6]

CCOc1nc(F)cc2nc(S(=O)(=O)Nc3c(Cl)cccc3Cl)nn12
inactive: Potency [1] | Potency [2] | Potency [3] | Potency [8] | Potency [4] | Potency [5] | Potency [6] | outcome [7]

[O-][Cl+]O
inactive: Potency [1] | Potency [2] | Potency [3] | Potency [9] | Potency [5] | Potency [6] | outcome [7]

C=CC(=O)OC
inactive: Potency [1] | Potency [2] | Potency [3] | Potency [8] | Potency [4] | Potency [5] | Potency [6] | outcome [7]

Cc1ccccc1CCl
inactive: Potency [1] | Potency [2] | Potency [3] | Potency [8] | Potency [5] | Potency [6] | outcome [7]

COP(=O)(OC)O/C(=C/Cl)c1cc(Cl)c(Cl)cc1Cl
active: Potency [4] 5.75 µM
inactive: Potency [1] | Potency [2] | Potency [3] | Potency [5] | Potency [6] | outcome [7]

c1ccoc1
inactive: Potency [1] | Potency [2] | Potency [3] | Potency [8] | Potency [4] | Potency [5] | Potency [6] | outcome [7]

CC1(C)[C@H](C=C(Cl)Cl)[C@@H]1C(=O)O[C@@H](C#N)c1cccc(Oc2ccccc2)c1
inactive: Potency [1] | Potency [2] | Potency [3] | Potency [4] | Potency [5] | Potency [6]

NNC(=O)c1cccnc1
inactive: Potency [1] | Potency [3] | Potency [10] | Potency [8] | Potency [4] | Potency [5] | Potency [6] | outcome [7]

CC(C)(Cl)[N+](=O)[O-]
inactive: Potency [1] | Potency [3] | Potency [10] | Potency [8] | Potency [4] | Potency [5] | Potency [6] | outcome [7]

O=C=Nc1ccc(Cl)cc1
active: Potency [4] 43.3 µM
inactive: Potency [1] | Potency [3] | Potency [10] | Potency [8] | Potency [5] | Potency [6]

O=C(O)C(F)(F)C(F)(F)C(F)(F)C(F)(F)C(F)(F)C(F)(F)C(F)(F)C(F)(F)C(F)(F)C(F)(F)F
inactive: Potency [1] | Potency [3] | Potency [10] | Potency [8] | Potency [5] | Potency [6] | outcome [7]

CN(N=O)c1ccc([N+](=O)[O-])cc1
inactive: Potency [1] | Potency [3] | Potency [10] | Potency [9] | Potency [8] | Potency [4] | Potency [5] | Potency [6] | outcome [7]

O=C(NCc1cccnc1)Nc1ccc([N+](=O)[O-])cc1
inactive: Potency [1] | Potency [3] | Potency [10] | Potency [8] | Potency [4] | Potency [5] | Potency [6] | outcome [7]

CCN(C)N=O
inactive: Potency [1] | Potency [3] | Potency [10] | Potency [9] | Potency [8] | Potency [5] | Potency [6] | outcome [7]

CCCCN(N=O)C(=N)N[N+](=O)[O-]
inactive: Potency [1] | Potency [3] | Potency [10] | Potency [8] | Potency [4] | Potency [5]

ClCc1ccccc1
inactive: Potency [1] | Potency [3] | Potency [10] | Potency [8] | Potency [4] | Potency [5] | Potency [6]

Cn1cc[n+](C)c1 (tested in a mixture with another compound)
inactive: Potency [1] | Potency [3] | Potency [10] | Potency [8] | Potency [4] | Potency [5] | Potency [6] | outcome [7]

O=[Se]=O
inactive: Potency [1] | Potency [2] | Potency [9] | Potency [5] | Potency [6] | outcome [7]
active: Potency [4] 8.58 µM

CCOP(=S)(OCC)SCn1nnc2ccccc2c1=O
inactive: Potency [2] | Potency [10] | Potency [6]
active: Potency [1] 54.5 µM | Potency [8] 43.6 µM | Potency [4] 3.06 µM

OCCCBr
inactive: Potency [1] | Potency [3] | Potency [10] | Potency [8] | outcome [7]

c1cc2ccc3cccc4ccc(c1)c2c34
inactive: Potency [1] | Potency [2] | Potency [6]
